Screening data deposited in PubChem by National Center for Advancing Translational Sciences (NCATS).
Only some compounds are listed: those with a hit (about 7.6% of all), similar ones and a draw of the others.
KCNH2 WT inh = inhibitors of human wildtype KCNH2 potassium channel | U2OS, BacMam KCNH2, thallium flux FluxOr; hits give low values | 340,000 compounds, 0.37% hits | Q12809 | activity change, % at 1.84 µM | AID 720551;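 active means maximum activity change below -70%; inconclusive means maximum activity change between -70% and -50%; inactive means maximum activity change above -50%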
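U2OS cells were transduced with wild-type KCNH2 virus (2.03 x 10^8 / mL) for 4 h at room temperature, then cultured overnight at 37 C. Thallium flux was read with FluxOr dye. Rate constants were normalized to DMSO controls.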
KCNH2 3.1 block = KCNH2 3.1 (human) potassium channel inhibition; U2OS KCNH2 3.1, thallium flux FluxOr; hits give low values; 340,000 compounds, 0.95% hits; AID 720553; activity change, % (tested at about 1.8 µM);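 active means maximum activity change below -70%; inconclusive means maximum activity change from -70% to -50%; inactive means maximum activity change above -50%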;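 further: thallium influx rate constant from kinetic fluorescence after stimulation buffer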
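Normalized rate constant (relative to positive and negative DMSO controls) derived from a 2 min kinetic fluorescence read after stimulation; U2OS cells expressing the 3.1 isoform via virus at 1.77 x 10^8 /mL.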
KB-3-1 cytotox = KB-3-1 parental cell cytotoxicity | KB-3-1 viability, CellTiter-Glo ATP luminescence, 72 h | 400,000 compounds, 1.4% hits | Potency, µM (top dose mostly 46.1 µM), actives largely listed as cytotoxic; further: nearly all actives have a fitted effect of over 60% in size
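72 h, 37 °C compound treatment of KB-3-1 parental cells; CellTiter-Glo added, 10 min, luminescence read. Data corrected against DMSO-only plates and normalized before curve fitting.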
KB-V1 cytotox = kills drug-selected multidrug resistant KB-V1 cells. KB-V1 MDR cells viability, CellTiter-Glo, 72 h. Potency, µM (top dose mostly 46.1 µM), hits mostly cytotoxic. 400,000 compounds, 3.4% hits. AID 1347076; further: nearly all actives have a fitted effect of over 60% in size
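Cells of the MDR subline KB-V1 are plated, dosed with compound at multiple concentrations, and incubated 72 h at 37 degrees C; CellTiter-Glo is then added and luminescence read after 10 min.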
SW480 rereplic = inducers of DNA re-replication in SW480 colon cancer cells | 340,000 compounds, 1.8% hits | Potency, µM (top dose mostly 46.1 µM), usual class: activators | AID 624297 | SW480 DNA re-replication, Hoechst DNA content imaging, 48 h; further: nearly all actives have a fitted effect of over 55% in size
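Per well, 250 cells were exposed to pinned compound for 48 hr. Nuclear DNA was visualised with Hoechst (40 min, 37 C) and total object intensity recorded by fluorescence scanning.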
MCF10A rereplic = DNA re-replication induction in MCF 10a cells | 350,000 compounds, 2.9% hits | Potency, µM (top dose mostly 46.1 µM), most hits filed as activators | MCF 10A DNA re-replication, Hoechst nuclear intensity, 48 h; further: nearly all actives have a fitted effect of over 50% in size
Hits are given with their value; n = inactive; u = inconclusive; x = not tested or not shown. Unless noted, the call rests on the fitted dose curve; in most records, active means well fitted curve in the direction sought with a large enough effect; inconclusive means small, poorly fitted or top-dose-only effect, or another doubt; inactive means no such curve, though single readings can be large; an effect the other way counts as inactive or inconclusive.

SMILES	KCNH2 WT inh	KCNH2 3.1 block	KB-3-1 cytotox	KB-V1 cytotox	SW480 rereplic	MCF10A rereplic
COc1cccc(NC(=O)c2sc3nc(N4CCOCC4)c4c(c3c2N)CC(C)(C)OC4)c1	x	x	n	n	x	x
CCOC(=O)[C@H]1[C@H]2COc3ccc(C)cc3[C@@H]2N2C(=O)c3cc(F)c(F)cc3NC(=O)[C@@]12C	n	n	u	n	n	n
COc1ccc(-c2c(-c3ccsc3)oc3ccc(N4CCOCC4)cc23)cn1	n	n	n	n	n	18µM
Cc1ccc(S(=O)(=O)N2C[C@H]3N(C(=O)OC(C)C)N(C(=O)OC(C)C)C[C@H](OC(=O)NC4CCCC4)[C@@]3(O)C2)cc1	n	n	n	n	x	x
COc1cc2ccc(NC(C)=O)cc2cc1OC	n	n	n	n	x	x
COc1ccc(-c2cc(C(F)(F)F)nc(S(=O)(=O)CCCC(=O)Nc3cccc(O)c3)n2)cc1OC	n	n	n	n	u	6.5µM
COc1ccc(S(=O)(=O)N2CCC(C)CC2)cc1N(C)S(=O)(=O)c1ccccc1	n	n	x	x	u	n
COCCNC(=O)c1ccccc1NC(=O)CCSc1ccccc1	n	n	n	u	n	1.3µM
CN(C)C(=O)CCc1ccc2c3c([nH]c2c1)[C@]1(CCC2CCCC2)[C@@H](C(=O)N2CCOCC2)C[C@H](CC(=O)NC(C)(C)C)C(=O)N1CC3	n	n	n	n	n	n
CCOC(=O)N1CCN(C(=O)C2CCCN(S(=O)(=O)c3ccc(C)cc3)C2)CC1 (stereo not drawn)	n	n	n	3.7µM	n	n
COc1ccc(-c2[nH]nc3nc(N4CCN(C(=O)c5ccoc5)CC4)cc(C(F)(F)F)c23)cc1	n	n	u	6.5µM	x	x
COc1ccccc1NC(=O)C(=O)NCCC1CCCCN1S(=O)(=O)c1cccs1 (stereo not drawn)	n	n	u	n	n	n
Cc1c(C(=O)c2no[n+]([O-])c2C(=O)c2cnn(C)c2C)cnn1C	n	n	u	n	u	11µM
CCn1nnnc1Sc1nc(C)nc2scc(-c3ccccc3)c12	x	x	13µM	n	x	x
O=C(CCC1N=C2c3ccccc3N=C(SCc3cccc(Cl)c3)N2C1=O)NCc1cccs1 (stereo not drawn)	x	x	n	n	x	x
COC(=O)c1c(C)[nH]c(C(=O)/C=C/c2ccccc2)c1C	n	n	n	12µM	n	n
CCC(=O)Nc1ccc2c(c1)Cc1cc([N+](=O)[O-])ccc1-2	n	n	n	n	n	n
COc1cccc(NC(C)C(=O)Nc2cc([N+](=O)[O-])ccc2Cl)c1 (stereo not drawn)	n	n	n	u	u	u
COC(=O)c1oc2ccccc2c1NC(=O)/C=C/C(=O)O	n	-74.3	n	n	n	n
CC(=O)c1ccc(S(=O)(=O)N2CCN(CCOc3ccc(Br)cc3)CC2)cc1	n	u	u	n	n	n
CCCCc1ccc(C(=O)Nc2ccc3nc(N(CC)CC)cc(C)c3c2)cc1	x	x	n	n	x	x
Fc1ccc(C2=NC(c3cccc(C(F)(F)F)c3)=Nc3ccccc3N2)cc1	x	x	n	n	x	x
CC(=O)Oc1ccc(N2C(=O)C3C4C=CC(CO)(O4)C3C2=O)cc1 (stereo not drawn)	n	n	n	n	u	u
Cc1ccc(C(=O)NCC(c2ccc3c(c2)OCO3)N2CCOCC2)cc1C (stereo not drawn)	x	x	n	n	x	x
CCS(=O)(=O)c1ccc(O)c(NC(=O)COc2ccccc2)c1	n	n	n	n	n	n
SMILES	KCNH2 WT inh	KCNH2 3.1 block	KB-3-1 cytotox	KB-V1 cytotox	SW480 rereplic	MCF10A rereplic
CCCCc1nc2cc(C(=O)N3CCC(OC)CC3)ccc2o1	n	n	n	n	n	n
COc1ccccc1C(=O)N1CCc2ccccc21	n	-73	n	n	n	n
COc1cccc(C(=O)Nc2cccc(C(=O)NCC(C)C)c2)c1	n	n	n	18µM	n	n
CC(O)Cc1cn([C@@H](CCCCNC(=O)OC(C)(C)C)C(=O)N2CCN(C(=O)OC(C)(C)C)CC2)nn1 (stereo partly drawn)	n	n	n	n	n	n
COc1ccc(NC(=O)CNC(=O)C23CC4CC(CC(C4)C2)C3)c(OC)c1	n	n	n	n	4.6µM	n
COc1ccc(/C=C/C(O)=C(\C#N)c2nnc(N3CCOCC3)n2-c2ccccc2)cc1OC	n	n	n	n	n	n
COc1cccc(NC(=O)c2ccnc(N3CCC(C(=O)NCc4ccccc4OC)CC3)c2)c1	n	-109	n	n	n	n
CC12CCC(C)(c3nc4ccccc4nc31)C2(C)C	n	n	n	n	n	n
CCCC[n+]1c(-c2ccc(Cl)cc2Cl)csc1Nc1ccccc1	n	n	n	u	n	23µM
O=c1[nH]c(=O)n([C@H]2C[C@@H](O)[C@@H](CO)O2)cc1F	x	x	u	n	x	x
Clc1cccc[n+]1CCc1ccccc1	x	x	n	n	x	x
CCCC(=O)Nc1ccc(C(=O)N/N=C/c2ccc([N+](=O)[O-])o2)cc1	n	n	u	n	16µM	3.3µM
CCSc1nnc([C@H](Cc2ccccc2)NC(=O)OC(C)(C)C)o1	n	n	n	16.4µM	n	n
Cc1cccc(OCC(=O)Nc2cccc3cccnc23)c1C	x	x	n	n	x	x
O=C(COC(=O)CCCNC(=O)c1ccc(Cl)cc1)NCc1ccccc1Cl	n	n	n	n	n	n
NCC(=O)NCC(=O)OCc1ccccc1	n	n	n	n	n	1µM
COc1ccc(NC(=O)COc2ccccc2Cc2ccccc2)cc1S(N)(=O)=O	n	n	16µM	10µM	n	n
CCc1ccc(OCC(=O)N2CCc3ccccc32)cc1	n	n	n	n	n	n
CCOC(=O)C1CCN(C(=O)c2ccc3c(c2)OCCO3)CC1	n	n	n	n	n	n
Cc1cccc(CSCCNC(=S)Nc2ccccc2)c1	n	n	u	18µM	n	n
CCc1ccccc1NC(=S)NCC1CCN(c2ccc(OC)cc2)C1 (stereo not drawn)	n	n	u	21µM	n	u
CCOC(=O)[C@H]1[C@H]2COc3ccc(OC)cc3[C@@H]2N2C(=O)c3cc(OC)ccc3NC(=O)[C@@]12C	n	n	n	u	6.51µM	n
CC(=O)N1c2ccccc2N(Cc2ccc(C)cc2C)C(=O)C1(C)C	n	n	4.1µM	u	18µM	12µM
CCC(Sc1ncnc2sc(C)c(C)c12)C(=O)OC (stereo not drawn)	n	n	n	n	n	n
O=c1c2cc(Br)ccc2[nH]c(=S)n1Cc1ccccc1	n	n	n	n	n	n
COc1ccccc1NC(=O)C1=C(C)NC(SCC(=O)c2ccccc2)=C(C#N)C1c1ccco1 (stereo not drawn)	n	n	n	n	u	u
